Compounds with a hit are over-represented: about 1.1% of the library has one in this group of screens.
TrxR1 substrate = qHTS Assay for Substrates of Mammalian Selenoprotein Thioredoxin Reductase 1 (TrxR1): qHTS; Thioredoxin reductase 1, cytoplasmic (Rattus norvegicus), O89049; purified TrxR1 substrate turnover, NADPH consumption readout; Potency, µM (top dose mostly 114 µM), without a hit: at the top dose activity change, negative = substrate turnover; hit rate 0.01% among 390,000; further: nearly all actives have a fitted effect of over 50% in size
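Rat TrxR1, dispensed at 90 nM, was prereduced with 400 uM NADPH (final) for 5 min at ~22 deg C, then incubated with compound 15 min before 400 uM selenite. A first-read NADPH fluorescence drop versus no-compound background flagged substrates.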
IDH1 R132H inh = qHTS for Inhibitors of mutant isocitrate dehydrogenase 1 (IDH1): qHTS; IDH1-R132H enzyme, NADPH consumption, diaphorase/resazurin fluorescence; Isocitrate dehydrogenase [NADP] cytoplasmic (Homo sapiens), O75874; Potency, µM (titrated, usually from 76.6 µM), for the others: top-dose activity change, negative = inhibition, usual class: inhibitors; AID 602179, 2012; hit rate 0.093% among 390,000; further: nearly all actives have a fitted effect of over 65% in size
Target sequence (O75874 whole entry R132H, stated change not applied): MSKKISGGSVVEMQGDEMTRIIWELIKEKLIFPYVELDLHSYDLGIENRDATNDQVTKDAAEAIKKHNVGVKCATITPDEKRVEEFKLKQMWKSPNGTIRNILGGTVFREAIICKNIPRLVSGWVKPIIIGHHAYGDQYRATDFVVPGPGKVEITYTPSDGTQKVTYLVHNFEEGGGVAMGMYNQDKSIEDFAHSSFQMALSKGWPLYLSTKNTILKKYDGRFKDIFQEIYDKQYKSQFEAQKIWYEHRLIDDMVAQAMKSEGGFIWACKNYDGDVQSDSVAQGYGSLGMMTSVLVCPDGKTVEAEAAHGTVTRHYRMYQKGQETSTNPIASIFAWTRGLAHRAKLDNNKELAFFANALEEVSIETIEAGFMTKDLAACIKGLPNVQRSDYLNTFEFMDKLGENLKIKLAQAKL
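IDH1-R132H (0.5 ug/mL) preincubated 30 min with compound, then NADPH (0.016 mM) and alpha-KG (2 mM) added; 80 min at RT, pH 7.5. Remaining NADPH coupled via diaphorase/resazurin to fluorescence (540/590 nm); concentration-response curves normalized to no-enzyme control.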
rTrxR1 inhibitor = qHTS Assay for Inhibitors of Mammalian Selenoprotein Thioredoxin Reductase 1 (TrxR1): qHTS. AID 588453, 2011. hit rate 1% among 390,000. Thioredoxin reductase 1, cytoplasmic (Rattus norvegicus), O89049. Potency, µM (top dose mostly 114 µM), for inactives: top-dose activity change, negative = inhibition, actives largely listed as inhibitors. recombinant rTrxR1, NADPH fluorescence consumption, selenite substrate; further: nearly all actives have a fitted effect of over 65% in size
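Rat TrxR1 (90 nM in the dispensed reagent) was pre-reduced with 400 uM NADPH for 5 min at room temperature, then incubated with compound for 15 min. After 400 uM selenite was added, NADPH fluorescence (Ex 340/Em 450 nm) was followed for 8 min.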
Eya2 inh = qHTS Assay for Inhibitors of the Phosphatase Activity of Eya2; Protein phosphatase EYA2 (Homo sapiens), O00167; recombinant Eya2, OMFP fluorescence dephosphorylation (OMFP is methylfluorescein phosphate); Potency, µM (doses to about 76.9 µM), for the others: at the highest dose activity, negative = inhibition, hits mostly inhibitors; hit rate 0.006% among 330,000; AID 488837, 2010
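Eya2 (0.2 uM) preincubated 10 min at ambient with compound, then OMFP substrate added at 50 uM; 10 min reaction in 50 mM HEPES pH 7.5, 50 mM NaCl, 5 uM MgCl2, 0.05% BSA, 1 mM DTT. Fluorescence read at Ex 485/Em 525 nm.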
RGS4 inhibitor = Inhibitors of Regulator of G Protein Signaling (RGS) 4: qHTS; Regulator of G-protein signaling 4 (Homo sapiens), P49798; Transcreener GDP fluorescence polarization, RGS4-accelerated GTP hydrolysis; Potency, µM (titrated, usually from 114 µM), for inactives: at the highest dose activity change, negative = inhibition, actives largely listed as inhibitors; hit rate 0.039% among 390,000; further: nearly all actives have a fitted effect of over 75% in size
Target sequence (P49798 whole entry, looked up): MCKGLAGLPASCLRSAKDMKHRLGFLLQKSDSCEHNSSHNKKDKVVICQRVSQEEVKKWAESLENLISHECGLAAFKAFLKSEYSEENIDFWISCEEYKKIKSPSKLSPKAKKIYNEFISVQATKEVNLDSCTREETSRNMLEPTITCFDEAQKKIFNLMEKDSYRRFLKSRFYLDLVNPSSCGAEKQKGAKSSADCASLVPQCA
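MLSMR compounds (23 nl, pin-transferred) preincubated 10 min at room temperature with a 500nM (2x) first reagent, then RGS4 at 900nM (2x) plus Transcreener GDP mix added; fluorescence polarization (620/688 nm) read before and after 90 min at 30 °C.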
* hit, by the source's call; i = inactive; u = inconclusive; x = no result given; ! = repeats disagree; [ ] = another dose, or the depositor's remark. The call rests on the fitted dose curve; in most records, active means well fitted curve in the direction sought with a large enough effect; inconclusive means small, poorly fitted or top-dose-only effect, or another doubt; inactive means no such curve, though single readings can be large; an effect the other way counts as inactive or inconclusive. On the % scale 0 is the no-effect control and ±100 the full control effect; potency means the concentration at half of the fitted maximal effect.

SMILES	TrxR1 substrate	IDH1 R132H inh	rTrxR1 inhibitor	Eya2 inh	RGS4 inhibitor
CN1C(=O)C(=Cc2ccccc2Oc2ccc(Cl)c(F)c2)C(=O)N(C)C1=O	-5.5%	-9.1%	11.2µM*	0.6%	u
O=C1NC(=O)C(=Cc2cc3c(cc2[N+](=O)[O-])OCO3)C(=O)N1	9.5%	4.4%	8.91µM*	5.8%	u
N#Cc1c(/N=C/C2C(=O)NC(=S)NC2=O)sc2c1CCCC2	-5.1%	8.6%	22.4µM*	-0.1%	u
COC(=O)COc1ccc(/C=C2\C(=O)NC(=S)N(c3ccc(C)cc3)C2=O)cc1OC	0.2%	18.4%	3.98µM*	6.6%	u
O=P(N1CC1)(N1CC1)N1CCc2ccccc21	4.8%	-3.4%	-5.4%	x	3.0%
NCC(CS(=O)(=O)O)c1ccc(Cl)cc1 (stereo not given)	x	x	x	x	-10.0%[56.9 µM]
Cc1ccc(N=Cc2c(O)n(-c3ccc(C)cc3)c(=O)[nH]c2=O)cc1	14.1%	4.5%	-17.4%	x	5.3%
CCCCCOc1ccc(C)cc1CN(CCCl)CCCl	4.5%[57.1 µM]	u	u	-7.3%	-28.1%
C=CCN1C(=O)/C(=C/c2cc(C)n(-c3ccccn3)c2C)C(=O)NC1=S	-14.5%	-1.6%	50.1µM*	-3.8%	-45.0%
Cn1cccc1/C=C1/C(=O)NC(=O)N(Cc2ccc(F)cc2)C1=O	-6.0%	-0.7%	u	11.6%	u
CC1CN=C(Nc2ccc(N(C)C)cc2)S1 (stereo not given)	13.9%	-1.9%	25.8%	10.4%	-7.2%
O=C(C(=O)N1CCOCC1)c1cn(Cc2ccccc2)c2ccccc12	5.2%[57.1 µM]	15.7%	10.9%[57.1 µM]	-26.0%	-6.9%
Cn1cccc1/C=C1/C(=O)NC(=S)N(Cc2ccc(F)cc2)C1=O	-1.7%	2.4%	44.7µM*	6.5%	u
COc1ccc(N2C(=O)/C(=C/c3ccc(C)o3)C(=O)NC2=S)c(OC)c1	-2.1%	-2.2%	14.1µM*	-1.9%	u
CCCN1CCc2cc(O)cc3c2[C@H]1Cc1ccc(O)c(O)c1-3	28.3%[57.1 µM]	-1.1%	u	-2.6%	0.532µM*!
Cc1nc2c(c(=O)[nH]1)C(c1ccc([N+](=O)[O-])cc1)c1c(c3ccccc3oc1=O)O2 (stereo not given)	6.1%	-0.4%	19.1%	-10.6%	-6.3%
CCOC(=O)c1cc(C)sc1/N=C/C1C(=O)NC(=S)NC1=O	-4.9%[57.1 µM]	5.7%	0.708µM*	2.2%	u
OC(CNC1CCCCCCC1)c1ccccc1 (stereo not given)	x	x	x	0.0%	x
CCOC(=O)c1c(/N=C/C2C(=O)NC(=S)NC2=O)sc2c1CCC2	-3.8%[57.1 µM]	-0.4%	17.8µM*	6.6%	u
O=C1NC(=S)N(c2ccccc2F)C(=O)/C1=C\c1cccs1	-2.1%	3.0%	8.91µM*	0.4%	u
O=CN1CCCCC1C1CC[C@H]2CCCCN2C1 (stereo not given in full)	x	x	x	x	i
COc1cc(/C=C2\C(=O)NC(=O)N(c3ccccc3)C2=O)cc(OC)c1OC	12.5%[57.1 µM]	5.6%	u	-3.1%	u
O=C1NC(=O)N(c2ccccc2)C(=O)/C1=C\c1ccc([N+](=O)[O-])o1	x	x	x	19.8%	x
CCOc1ccc(N2C(=O)/C(=C\c3cccs3)C(=O)NC2=S)cc1	22.6%[57.1 µM]	3.3%	22.4µM*	12.7%	u
COc1ccc(N2C(=O)/C(=C/c3ccc(OC)c(OC)c3)C(=O)NC2=S)cc1	-0.5%	-7.0%	12.6µM*	-0.3%	u
SMILES	TrxR1 substrate	IDH1 R132H inh	rTrxR1 inhibitor	Eya2 inh	RGS4 inhibitor
O=C1NC(=O)C(=Cc2ccccc2Oc2ccc(F)cc2)C(=O)N1	-3.9%[57.1 µM]	1.9%	12.6µM*	-0.4%	u
C[C@]1(C(=O)O)CCC[C@]2(C)c3cc(O)ccc3CC[C@@H]12	x	x	x	x	1.06µM*
Cc1cccc(N2C(=O)NC(=O)/C(=C/c3cc4c(cc3[N+](=O)[O-])OCO4)C2=O)c1	8.7%[57.1 µM]	-5.3%	7.08µM*	13.2%	u
COc1ccc(CCN)cc1OC	6.4%[57.1 µM]	6.0%	3.7%[57.1 µM]	9.0%	10.2%
O=C(O)c1ccccc1-c1ccc(C=C2C(=O)N(c3ccccc3)C(=S)N(c3ccccc3)C2=O)o1	1.4%	-3.0%	8.91µM*	14.2%	u
CN1C(=O)C(=Cc2ccc(-c3cccc(Cl)c3)o2)C(=O)N(C)C1=O	x	x	x	-10.5%	x
CCC(C)C1NC(=O)C2CCCN2C(=O)C(CC(C)C)OC(=O)CCNC(=O)C(C)N(C)C(=O)C(C(C)C)N(C)C1=O (stereo not given)	5.2%[11.4 µM]	-0.8%	13.5%[11.4 µM]	x	13.0%
CC(=O)N1Cc2cnnn2-c2ccccc2C1C#N (stereo not given)	5.3%	2.4%[38.3 µM]	12.1%	x	10.8%
Cc1ccc(C(=O)C2(C)N(O)C(C)C(c3cccs3)=[N+]2[O-])cc1 (stereo not given)	5.9%	12.5%	17.6%	-27.7%	10.2%
COc1ccc(NC(=O)CN2C(=O)C(C)N=C(c3ccccc3)c3ccccc32)cc1OC (stereo not given)	-4.6%	10.7%	-2.2%	x	1.6%
CCOC(=O)COc1ccc(/C=C2\C(=O)NC(=S)N(c3ccc(OC)cc3)C2=O)cc1OC	-0.7%	-10.3%	3.16µM*	17.7%	u
CCOC(=O)c1c(/N=C/C2C(=O)NC(=S)NC2=O)sc(C)c1C	x	x	x	-17.1%	x
COC(=O)C1=C(c2cc3ccccc3o2)C[C@@H]2CC[C@H]1N2C(=O)NCc1ccco1	0.5%	16.0%	u	x	-27.1%
Cc1cccc(N2C(=O)NC(=O)/C(=C\c3ccc4c(c3)CCCN4Cc3ccccc3)C2=O)c1	11.5%[57.1 µM]	52.1µM*	u	-1.3%	u
CNCCc1ccc(OC)c(OC)c1	5.9%[57.1 µM]	0.6%	20µM*	5.0%	15.7%
COc1ccccc1CN1CCN(Cc2ccc(Cl)cc2)CC1	-2.9%	-2.9%	8.3%	-7.0%	7.8%
CCCCn1c(O)c(C=NC2CC3CCC2(C)C3(C)C)c(=O)[nH]c1=O (stereo not given)	7.8%[57.1 µM]	-1.5%	17.9%[57.1 µM]	1.3%	36.1%
CC1=NN(c2ccccc2)C(=O)C1/C=C1/C(=O)NC(=O)N(c2cccc(C)c2)C1=O (stereo not given)	x	x	x	-18.2%	x
